Experimental data published in the supplement of paper PMC11732987, “Enantioselective OTUD7B fragment discovery through chemoproteomics screening and high-throughput optimisation” (Communications Chemistry, 2025).

How the values were obtained:
Assay in all cases: log2 ratio of Biotin-Ahx-Ub-VS probe labelling (fragment/DMSO); higher = less target engagement (more negative = stronger competition), active = hit call of the paper (q ≤ 0.05, log2 ratio ≤ -1)
Conditions in all cases: compound concentration: 200 uM; treatment time: 3 h
USP19 = target: T1, USP19 (UniProt O94966)
T1 sequence (whole entry): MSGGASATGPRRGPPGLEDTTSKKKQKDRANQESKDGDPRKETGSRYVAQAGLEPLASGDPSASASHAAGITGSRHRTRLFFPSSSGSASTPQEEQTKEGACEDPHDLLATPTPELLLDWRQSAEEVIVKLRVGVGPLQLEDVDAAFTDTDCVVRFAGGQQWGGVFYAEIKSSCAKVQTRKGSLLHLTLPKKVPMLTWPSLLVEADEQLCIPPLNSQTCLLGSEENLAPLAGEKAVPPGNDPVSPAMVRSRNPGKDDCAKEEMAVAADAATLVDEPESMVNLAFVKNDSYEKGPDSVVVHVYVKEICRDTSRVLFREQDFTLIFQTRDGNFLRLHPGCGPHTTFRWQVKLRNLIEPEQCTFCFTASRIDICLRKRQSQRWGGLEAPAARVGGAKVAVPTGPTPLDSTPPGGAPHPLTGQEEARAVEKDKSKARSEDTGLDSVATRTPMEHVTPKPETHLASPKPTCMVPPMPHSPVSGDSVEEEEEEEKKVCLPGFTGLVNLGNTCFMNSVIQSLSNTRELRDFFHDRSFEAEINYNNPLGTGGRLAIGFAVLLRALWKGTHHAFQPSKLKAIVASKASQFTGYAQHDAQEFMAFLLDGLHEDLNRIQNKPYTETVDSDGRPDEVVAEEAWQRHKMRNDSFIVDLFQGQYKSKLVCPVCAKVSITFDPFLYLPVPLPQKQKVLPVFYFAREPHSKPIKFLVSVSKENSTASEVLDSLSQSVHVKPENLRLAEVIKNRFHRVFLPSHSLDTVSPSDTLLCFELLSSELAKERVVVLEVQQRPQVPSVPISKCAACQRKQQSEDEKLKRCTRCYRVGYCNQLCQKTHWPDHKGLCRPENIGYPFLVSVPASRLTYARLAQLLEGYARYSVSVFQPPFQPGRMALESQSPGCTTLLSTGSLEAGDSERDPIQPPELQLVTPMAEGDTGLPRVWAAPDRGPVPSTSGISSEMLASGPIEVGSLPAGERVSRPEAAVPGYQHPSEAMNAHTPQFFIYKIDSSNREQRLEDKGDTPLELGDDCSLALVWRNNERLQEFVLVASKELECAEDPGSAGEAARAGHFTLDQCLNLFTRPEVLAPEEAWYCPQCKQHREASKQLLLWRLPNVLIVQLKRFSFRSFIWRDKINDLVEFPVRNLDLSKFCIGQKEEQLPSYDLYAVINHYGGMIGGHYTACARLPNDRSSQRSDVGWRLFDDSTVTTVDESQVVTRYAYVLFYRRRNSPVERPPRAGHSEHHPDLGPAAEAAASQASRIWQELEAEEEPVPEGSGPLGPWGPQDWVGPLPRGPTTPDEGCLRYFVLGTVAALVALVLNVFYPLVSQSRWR
Procedure, shortened: (§1)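 Each value is an average log2 ratio of fragment to vehicle, tested by unpaired t-test. The underlying Spectronaut label-free quantities were global-median-normalised, and only proteins with ≥2 unique peptides were included. Triplicate HEK293T lysate samples (495 µg) were exposed to fragment at 200 µM or vehicle for 3 h, then to Biotin-Ahx-Ub-VS at 0.5 µM final for 1 h, before NeutrAvidin enrichment of labelled DUBs, LysC and trypsin digestion, and diaPASEF LC-MS/MS.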

USP22 = target: T2, USP22 (UniProt Q9UPT9)
T2 sequence (whole entry): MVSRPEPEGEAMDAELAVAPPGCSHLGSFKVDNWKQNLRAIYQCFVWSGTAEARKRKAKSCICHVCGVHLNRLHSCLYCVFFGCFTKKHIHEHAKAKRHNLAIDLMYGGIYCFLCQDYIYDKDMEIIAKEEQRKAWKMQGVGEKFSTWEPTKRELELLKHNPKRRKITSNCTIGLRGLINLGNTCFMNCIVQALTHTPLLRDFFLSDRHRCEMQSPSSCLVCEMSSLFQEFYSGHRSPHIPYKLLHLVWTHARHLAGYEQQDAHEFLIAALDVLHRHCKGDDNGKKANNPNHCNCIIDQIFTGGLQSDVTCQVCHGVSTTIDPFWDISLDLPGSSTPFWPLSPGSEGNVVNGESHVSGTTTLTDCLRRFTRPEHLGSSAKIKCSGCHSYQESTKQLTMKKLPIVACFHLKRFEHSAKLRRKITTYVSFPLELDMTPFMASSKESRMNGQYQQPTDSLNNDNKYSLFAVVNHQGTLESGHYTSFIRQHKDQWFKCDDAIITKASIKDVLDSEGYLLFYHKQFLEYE
Procedure, shortened: as §1

USP24 = USP24 (UniProt Q9UPU5)
Procedure, shortened: as §1

USP25 = target: T3, USP25 (UniProt Q9UHP3)
T3 sequence (whole entry): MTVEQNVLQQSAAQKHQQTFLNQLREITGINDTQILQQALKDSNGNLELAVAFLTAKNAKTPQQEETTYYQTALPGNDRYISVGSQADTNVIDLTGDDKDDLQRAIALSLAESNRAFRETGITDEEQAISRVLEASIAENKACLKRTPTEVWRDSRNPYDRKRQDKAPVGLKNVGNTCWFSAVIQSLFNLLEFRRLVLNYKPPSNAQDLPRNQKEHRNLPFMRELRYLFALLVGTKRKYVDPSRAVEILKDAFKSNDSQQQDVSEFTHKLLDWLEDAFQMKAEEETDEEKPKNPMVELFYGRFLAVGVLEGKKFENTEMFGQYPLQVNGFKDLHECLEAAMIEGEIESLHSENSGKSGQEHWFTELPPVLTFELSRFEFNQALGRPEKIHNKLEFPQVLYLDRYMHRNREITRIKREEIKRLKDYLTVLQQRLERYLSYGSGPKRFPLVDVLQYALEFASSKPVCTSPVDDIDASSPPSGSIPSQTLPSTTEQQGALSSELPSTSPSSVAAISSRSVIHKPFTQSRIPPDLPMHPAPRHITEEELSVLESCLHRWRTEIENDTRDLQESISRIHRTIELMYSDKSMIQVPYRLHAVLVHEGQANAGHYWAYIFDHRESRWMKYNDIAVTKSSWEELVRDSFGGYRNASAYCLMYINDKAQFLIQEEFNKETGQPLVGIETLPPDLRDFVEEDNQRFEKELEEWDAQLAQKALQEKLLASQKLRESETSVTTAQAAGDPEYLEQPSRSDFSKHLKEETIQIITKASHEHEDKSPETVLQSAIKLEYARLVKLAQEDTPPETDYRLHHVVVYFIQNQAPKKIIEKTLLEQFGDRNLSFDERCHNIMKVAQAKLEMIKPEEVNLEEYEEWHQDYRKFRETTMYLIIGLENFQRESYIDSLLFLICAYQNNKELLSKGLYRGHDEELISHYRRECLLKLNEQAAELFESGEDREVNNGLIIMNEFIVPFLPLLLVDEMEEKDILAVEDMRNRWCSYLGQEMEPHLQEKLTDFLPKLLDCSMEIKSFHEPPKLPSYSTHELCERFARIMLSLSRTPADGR
Procedure, shortened: as §1

USP28 = target: T4, USP28 (UniProt Q96RU2)
T4 sequence (whole entry): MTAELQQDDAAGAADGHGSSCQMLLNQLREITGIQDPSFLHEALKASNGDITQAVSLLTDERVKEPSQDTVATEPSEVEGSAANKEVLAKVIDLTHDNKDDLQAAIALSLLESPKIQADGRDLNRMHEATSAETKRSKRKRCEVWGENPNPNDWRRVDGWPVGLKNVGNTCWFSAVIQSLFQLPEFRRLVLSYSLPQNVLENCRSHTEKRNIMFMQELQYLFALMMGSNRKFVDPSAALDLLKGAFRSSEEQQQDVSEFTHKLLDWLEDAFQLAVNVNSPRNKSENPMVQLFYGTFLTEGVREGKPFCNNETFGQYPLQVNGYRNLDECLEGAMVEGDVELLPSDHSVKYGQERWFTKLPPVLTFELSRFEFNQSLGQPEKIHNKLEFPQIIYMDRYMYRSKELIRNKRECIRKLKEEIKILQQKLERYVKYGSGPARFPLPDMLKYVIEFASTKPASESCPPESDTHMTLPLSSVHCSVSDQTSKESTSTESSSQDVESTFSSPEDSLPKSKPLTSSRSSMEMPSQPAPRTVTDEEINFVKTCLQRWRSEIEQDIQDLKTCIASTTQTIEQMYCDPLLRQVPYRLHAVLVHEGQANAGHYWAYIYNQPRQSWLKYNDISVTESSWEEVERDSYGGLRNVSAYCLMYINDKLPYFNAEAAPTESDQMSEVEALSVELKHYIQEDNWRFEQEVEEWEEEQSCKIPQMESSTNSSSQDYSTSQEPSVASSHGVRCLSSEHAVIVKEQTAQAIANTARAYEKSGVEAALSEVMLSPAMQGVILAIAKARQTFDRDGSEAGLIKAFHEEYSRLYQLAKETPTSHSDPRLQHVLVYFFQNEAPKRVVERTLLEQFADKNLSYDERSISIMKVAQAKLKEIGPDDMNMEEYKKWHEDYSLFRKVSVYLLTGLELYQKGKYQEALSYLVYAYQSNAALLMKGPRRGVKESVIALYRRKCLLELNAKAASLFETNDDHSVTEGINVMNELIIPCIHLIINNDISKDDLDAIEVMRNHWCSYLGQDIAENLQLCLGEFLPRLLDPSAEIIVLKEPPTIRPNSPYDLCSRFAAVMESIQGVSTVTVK
Procedure, shortened: as §1

Measured: log2 ratio of Biotin-Ahx-Ub-VS probe labelling

USP24, sequence (Q9UPU5 whole entry): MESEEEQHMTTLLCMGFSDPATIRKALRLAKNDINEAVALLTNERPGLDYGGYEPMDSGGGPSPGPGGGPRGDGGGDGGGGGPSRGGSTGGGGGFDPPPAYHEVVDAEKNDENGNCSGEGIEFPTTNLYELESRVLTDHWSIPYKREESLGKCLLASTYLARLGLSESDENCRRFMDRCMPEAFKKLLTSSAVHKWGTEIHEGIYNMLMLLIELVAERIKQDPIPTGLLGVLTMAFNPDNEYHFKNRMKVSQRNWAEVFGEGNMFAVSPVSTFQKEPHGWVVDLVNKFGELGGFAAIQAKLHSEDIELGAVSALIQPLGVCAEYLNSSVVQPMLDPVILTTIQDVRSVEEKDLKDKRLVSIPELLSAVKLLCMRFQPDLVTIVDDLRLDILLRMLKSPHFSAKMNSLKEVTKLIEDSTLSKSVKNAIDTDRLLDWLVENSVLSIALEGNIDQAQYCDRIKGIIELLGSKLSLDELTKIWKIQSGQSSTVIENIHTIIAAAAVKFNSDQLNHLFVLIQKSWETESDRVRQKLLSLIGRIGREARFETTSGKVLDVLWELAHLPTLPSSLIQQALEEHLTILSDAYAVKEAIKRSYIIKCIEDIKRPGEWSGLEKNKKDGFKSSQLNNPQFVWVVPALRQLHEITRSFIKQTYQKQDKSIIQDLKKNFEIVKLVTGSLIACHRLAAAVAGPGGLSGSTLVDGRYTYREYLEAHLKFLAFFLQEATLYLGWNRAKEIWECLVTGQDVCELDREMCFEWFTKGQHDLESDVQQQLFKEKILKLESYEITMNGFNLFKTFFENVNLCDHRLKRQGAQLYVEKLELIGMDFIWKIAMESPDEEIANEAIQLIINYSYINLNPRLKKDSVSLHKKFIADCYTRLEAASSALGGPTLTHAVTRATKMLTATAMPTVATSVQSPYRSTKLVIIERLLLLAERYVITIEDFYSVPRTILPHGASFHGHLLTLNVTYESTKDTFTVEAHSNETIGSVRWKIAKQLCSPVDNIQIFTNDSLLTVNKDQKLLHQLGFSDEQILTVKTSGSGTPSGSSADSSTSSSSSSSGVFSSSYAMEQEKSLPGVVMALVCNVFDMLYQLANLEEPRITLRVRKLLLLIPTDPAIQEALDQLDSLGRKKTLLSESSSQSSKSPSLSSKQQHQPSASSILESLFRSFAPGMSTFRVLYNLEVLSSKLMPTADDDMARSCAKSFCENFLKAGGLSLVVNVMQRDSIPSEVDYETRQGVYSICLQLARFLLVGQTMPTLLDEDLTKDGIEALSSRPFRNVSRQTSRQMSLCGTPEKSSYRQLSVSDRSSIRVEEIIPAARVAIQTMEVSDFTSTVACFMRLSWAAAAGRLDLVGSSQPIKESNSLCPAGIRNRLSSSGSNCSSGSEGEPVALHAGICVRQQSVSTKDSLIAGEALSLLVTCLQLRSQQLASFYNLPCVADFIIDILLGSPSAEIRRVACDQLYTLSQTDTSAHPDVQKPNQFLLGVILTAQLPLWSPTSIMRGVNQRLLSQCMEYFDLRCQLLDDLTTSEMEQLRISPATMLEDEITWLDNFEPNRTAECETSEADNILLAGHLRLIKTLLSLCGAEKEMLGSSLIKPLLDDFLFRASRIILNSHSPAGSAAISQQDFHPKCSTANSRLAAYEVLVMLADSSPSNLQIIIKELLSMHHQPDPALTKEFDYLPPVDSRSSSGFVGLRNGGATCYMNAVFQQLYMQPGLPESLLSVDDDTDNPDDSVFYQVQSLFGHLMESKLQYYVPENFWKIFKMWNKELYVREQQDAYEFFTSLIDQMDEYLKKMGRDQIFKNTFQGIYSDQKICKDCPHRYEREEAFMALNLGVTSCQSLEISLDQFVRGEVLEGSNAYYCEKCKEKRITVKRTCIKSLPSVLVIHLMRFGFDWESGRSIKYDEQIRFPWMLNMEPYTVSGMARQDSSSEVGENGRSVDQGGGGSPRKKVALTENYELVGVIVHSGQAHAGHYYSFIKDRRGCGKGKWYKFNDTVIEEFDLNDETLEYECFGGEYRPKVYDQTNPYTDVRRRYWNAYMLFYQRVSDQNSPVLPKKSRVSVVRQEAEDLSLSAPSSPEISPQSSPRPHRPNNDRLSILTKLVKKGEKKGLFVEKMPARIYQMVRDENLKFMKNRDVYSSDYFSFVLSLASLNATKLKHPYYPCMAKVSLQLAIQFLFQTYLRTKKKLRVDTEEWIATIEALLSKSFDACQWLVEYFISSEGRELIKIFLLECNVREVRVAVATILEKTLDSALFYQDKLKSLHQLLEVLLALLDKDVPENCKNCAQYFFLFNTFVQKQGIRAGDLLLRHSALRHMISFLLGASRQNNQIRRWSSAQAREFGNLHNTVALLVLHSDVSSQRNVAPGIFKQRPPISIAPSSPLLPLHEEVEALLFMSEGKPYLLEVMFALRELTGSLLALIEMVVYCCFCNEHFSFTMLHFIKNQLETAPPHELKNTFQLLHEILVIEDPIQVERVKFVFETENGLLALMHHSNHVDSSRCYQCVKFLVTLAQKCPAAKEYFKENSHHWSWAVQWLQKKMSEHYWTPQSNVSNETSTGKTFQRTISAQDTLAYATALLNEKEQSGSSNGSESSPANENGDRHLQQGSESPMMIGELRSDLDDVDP

Cc1ccc(N2CCC(NC(=O)CCl)C2=O)cc1 (stereo not given)
inactive: USP19 0.0818 | USP22 -0.233 | USP24 0.141 | USP25 0.0471 | USP28 -0.0346
